Shown are actives, neighbours in structure and some others; about 3.9% of the full set was active somewhere.
Bead autofluor: compound fluorescence in toxin protease inhibitor counterscreen | compound autofluorescence counterscreen, microsphere flow cytometry; hits give high values | fluorescence intensity (concentration not given with the values) | 360,000 compounds, 3.1% hits; in the data active = fluorescence intensity above about 16000; inconclusive = no clear call, values can overlap the other calls
SARS 3CLpro inh: SARS-CoV 3CLpro protease inhibitors, primary screen, biochemical, quenched FRET; recombinant SARS-CoV 3CLpro, quenched FRET peptide cleavage; inhibition, % at 6 µM; 290,000 compounds, 0.14% hits; in the data active = inhibition above about 12%
Anthrax LF prot: Bacillus anthracis LF protease inhibitors, primary screen, biochemical, multiplex microsphere, MLPCN library. multiplex microsphere protease cleavage assay. inhibition, % at 10 µM. 360,000 compounds, 0.12% hits; note: plate controls were buffer without enzyme for full effect and enzyme alone for no effect
BoNT A protease: BoNT/A light chain protease inhibitors, primary screen, biochemical, flow cytometry, MLPCN library; inhibition, % at 10 µM; 360,000 compounds, 0.17% hits; multiplex microsphere protease substrate cleavage; Botulinum neurotoxin type A light chain protease (Clostridium botulinum A str. ATCC 3502); note: plate controls were buffer without enzyme for full effect and enzyme alone for no effect
BoNT-F LC inh: BoNT/F light chain protease inhibitors, primary screen, biochemical, flow cytometry, MLPCN library; Botulinum neurotoxin type F light chain protease (Clostridium botulinum); Multiplex microsphere protease cleavage assay; inhibition, % at 10 µM; 360,000 compounds, 0.22% hits; in the data active = inhibition above about 35%, passing the limit was not always enough; inconclusive = no clear call, values can overlap the other calls; note: plate controls were buffer without enzyme for full effect and enzyme alone for no effect
VHR inh abs: VHR1 phosphatase inhibitors, primary screen, biochemical, absorbance, uHTS. Dual specificity protein phosphatase 3 (Homo sapiens), P51452. recombinant VHR phosphatase, pNPP absorbance. inhibition, % at 13.3 µM. 290,000 compounds, 0.52% hits; in the data active = inhibition above about 50%
Target sequence (P51452 whole entry, looked up): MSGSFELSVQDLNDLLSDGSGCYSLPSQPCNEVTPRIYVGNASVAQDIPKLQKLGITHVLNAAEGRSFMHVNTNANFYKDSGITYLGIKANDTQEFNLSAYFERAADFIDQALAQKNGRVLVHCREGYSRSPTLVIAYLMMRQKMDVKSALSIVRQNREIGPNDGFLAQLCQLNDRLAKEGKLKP
BoNTA LC inh 2: BoNT/A light chain protease inhibitors, confirmation, biochemical, flow cytometry, cherry pick 2. shares compounds with BoNT A protease. multiplex microsphere protease cleavage assay. inhibition, % at 10 µM. 150 compounds, 10% hits. AID 602325, 2012; in the data active = inhibition above about 24%
Anthrax LF CP2: Bacillus anthracis LF protease inhibitors, confirmation, biochemical, multiplex microsphere. 150 compounds, 7% hits. shares compounds with BoNT A protease. multiplex microsphere protease cleavage assay. inhibition, % at 10 µM; in the data active = inhibition above about 25%
BoNT-F LC CP2: BoNT/F light chain protease inhibitors, confirmation, biochemical, flow cytometry, cherry pick 2; shares compounds with BoNT A protease; multiplex microsphere protease cleavage assay; inhibition, % at 10 µM; 150 compounds, 7% hits; in the data active = inhibition above about 25%
An asterisk follows results filed as active; u = inconclusive; x = no result shown. Cut-off read from the data, not from the text of the source, unless noted: active = inhibition above about 30%; inconclusive = no clear call, values can overlap the other calls; inactive = below that.

SMILES	Bead autofluor	SARS 3CLpro inh	Anthrax LF prot	BoNT A protease	BoNT-F LC inh	VHR inh abs	BoNTA LC inh 2	Anthrax LF CP2	BoNT-F LC CP2
COC(=O)c1cc(NC(=O)COC(=O)C2CCC2)cc(C(=O)OC)c1	u	x	-3	-2	-3	x	x	x	x
O=C(NCc1cc(C(F)(F)F)ccc1Cl)c1cccc2c1C(=O)c1ccc(N3CCC(Cc4ccccc4)CC3)cc1S2(=O)=O	5976	x	18	7	12	x	7	8	16
Cc1cc(N(CN2CCCC2=O)C(=O)c2ccc(OC(C)C)cc2)no1	4922	5	-6	-6	-24	15	x	x	x
CCCN(CCC)C(=O)CSc1nc2ccccc2c(=O)n1CC1COc2ccccc2O1 (configuration not stated)	6926	1	u	0	-2	25	x	x	x
Cc1[nH]c2ccc(CNS(=O)(=O)c3ccc(S(=O)(=O)N4CCOCC4)cc3)cc2c1C	6262	2	0	0	-1	12	2	-3	-2
CC1CCc2c(sc(NC(=O)c3ccccc3C(=O)O)c2C#N)C1 (configuration not stated)	1999	5	-1	0	-7	15	x	x	x
C=CCn1c(SCC(=O)NCc2ccco2)nc2ccccc2c1=O	3795	-3	-6	-1	-5	-6	x	x	x
CC1CCN(c2ccc3c(c2)S(=O)(=O)c2cccc(C(=O)NC4CCCCC4)c2C3=O)CC1	4303	x	11	8	6	x	5	6	16
O=C(Cc1ccccc1)c1ccccn1	10134	x	23	33*	-5	x	33*	29*	3
Cc1ccc(-c2nc3cc(C)c(Br)c(C)n3c2Cc2ccsc2)cc1	6312	x	1	1	-4	x	x	x	x
CCN(C(=O)COC(=O)c1cccc(NS(=O)(=O)c2ccc(F)c(F)c2)c1)C1CCS(=O)(=O)C1 (configuration not stated)	x	1	x	x	x	23	x	x	x
Cc1ccc(-c2nc3cc(C)c(Br)c(C)n3c2Cc2cccc(Cl)c2)cc1	4668	x	-5	1	0	x	26*	-2	16
Cn1ccc2c(-c3ccc(C(=O)O)cc3)cc3c(c21)C1CCC3C1 (configuration not stated)	6150	x	8	0	10	x	3	1	8
CCNC(=O)C1CCCN(C(=O)c2cccs2)CC1 (configuration not stated)	3665	x	0	0	-2	x	x	x	x
N=C1C(c2nc3ccccc3c(=O)[nH]2)=C(O)CN1c1ccccc1	x	1	x	x	x	16	x	x	x
COc1ccccc1N1CCN(c2ccc3c(c2)S(=O)(=O)c2cccc(C(=O)NCC4CC4)c2C3=O)CC1	3266	x	-6	0	-3	x	3	3	15
Cc1ccc(S(=O)(=O)N2CC(O)C[C@H]2C(=O)OCC(=O)N2CCN(c3ccc(F)cc3)CC2)cc1C (some centres not stated)	5341	x	97*	99*	97*	x	2	0	5
Cc1cc2ccccc2n1CCNC(=O)C1CCCCC1	2400	5	27	96*	-27	-15	4	2	6
O=C(CCC1CCCC1)N1CCN(S(=O)(=O)c2ccc(Br)cc2)CC1	6066	x	89*	80*	83*	x	2	0	6
CCS(=O)(=O)N1Cc2ccccc2CC1C(=O)N(C)Cc1ccc(OC)c(F)c1 (configuration not stated)	5469	5	-3	2	6	-3	x	x	x
Cc1ccc(NC(=O)C(C)C(=O)Nc2ccc(C)cc2)cc1	4833	6	-5	0	0	11	x	x	x
CC1CCN(c2ccc3c(c2)S(=O)(=O)c2cccc(C(=O)NCc4ccc(F)cc4)c2C3=O)CC1	3007	x	3	8	-1	x	5	2	-1
O=C(O)C(Cc1c[nH]c2ccccc12)N1CCS(=O)(=O)CC1 (configuration not stated)	4299	2	-7	0	6	27	x	x	x
